Drawing on PubChem BioAssay (NCATS), this text covers outcome, Potency and activity change, negative = inhibition for six molecules.

Molecules are shown by their SMILES. Records with an inconclusive call do not appear. Values without a mark were called inactive. Active and inactive are the calls of the source. Calls come from the whole dose curve; as a rule, active = well fitted inhibition curve with a large enough effect; inconclusive = small, poorly fitted or top-dose-only effect; inactive = no such curve, though single readings can be large or run the other way.

Experiment [1] relates to Zika virus NS2B-NS3 protease (unlinked). Put plainly: Optimization of GU AMC qHTS for Zika virus inhibitors: Unlinked NS2B-NS3 protease assay (AID 1347151).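 Note: 0% = no-inhibitor control and -100% = no-enzyme control; nearly all actives have a fitted effect of over 80% in size.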 The note with it: recombinant ZIKV NS2B-NS3 protease, fluorogenic AMC substrate; series mostly up to 52.5 µM. The text has this:
Avindra Nath, Ph.D., National Institute of Neurological Disorders and Stroke (NINDS), Bethesda, MD
Radhakrishnan Padmanabhan, Ph.D., Georgetown University (GU), Washington D.C.
Zika Virus causes congenital defects, including microcephaly and is associated with Guillain-Barre syndrome, eningoencephalitis and myelitis in infected adult. […] Using a target-based approach, we hope to establish a screening paradigm to uncover novel, cell-active NS2B-NS3 protease (Zika Virus) specific inhibitors from NCATS' collection of small molecules using qHTS.
Early Translation Branch (ETB)
National Center for Advancing Translational Sciences (NCATS), Rockville, MD […]
Briefly, 3 microL of Zika virus unlinked NS2B-NS3 protease (25 nM for linked final concentration), in assay buffer (10 mM Tris-HCl pH 8.0 with 0.01% Tween 20) was dispensed into a 1,536-well solid-bottom black plate (Greiner Bio One, Monroe, NC). […] Plates were then read immediately on a ViewLux High-throughput CCD imager (PerkinElmer, Waltham, MA) equipped with standard UV fluorescence optics (340(30) nm excitation, 450(20) nm emission) then incubated (room temperature, protected from light) for 15 minutes (~20% conversion). The change in fluorescence intensity over the 15-minute reaction period was normalized against no-inhibitor and no-enzyme controls and the resulting percent inhibition data were fitted to a 4-parameter Hill equation. […]

For experiment [2], the system named is Zika virus NS2B-NS3 protease (unlinked complex). Put plainly: Primary screen GU Rhodamine qHTS for Zika virus inhibitors: Unlinked NS2B-NS3 protease assay (AID 1347159). Note: % is set by controls: 0 for no effect and ±100 for the full control effect; nearly all actives have a fitted effect of over 60% in size. The following applies: Recombinant ZIKV NS2B-NS3 protease, Rhodamine110 substrate fluorescence; series mostly up to 107 µM. The method, boiled down:
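Buffer 10 mM Tris-HCl pH 8.0, 0.01% Tween 20. Unlinked protease 25 nM; compound preincubation 15 min, RT, protected from light. Substrate Rhod110, 1.5 microM; ~15% conversion in 15 min.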
(qHTS replaces the single test concentration by a dilution series.)

Experiment [3] concerns Zika virus NS2B-NS3 protease (linked construct). Put plainly: Primary screen NINDS Rhodamine qHTS for Zika virus inhibitors (AID 1347160). For activity change, negative = inhibition: % is set by controls: 0 for no effect and ±100 for the full control effect. Note: nearly all actives have a fitted effect of over 55% in size. The following applies: purified NS2B-NS3 protease, Rhodamine110 substrate fluorescence; series mostly up to 57.1 µM. An outline of the steps: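 Aprotinin served as in-plate control. Conditions: 25 nM linked NS2B-NS3, pH 8.0 Tris buffer, titrated compounds, 15 min preincubation and 15 min reaction with 1.5 microM Rhod110 substrate at room temperature.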

Take `CC[C@]1(O)CC2CN(CCc3c([nH]c4ccccc34)[C@@](C(=O)OC)(c3cc4c(cc3OC)N(C)[C@H]3[C@@](O)(C(=O)OC)[C@H](OC(C)=O)[C@]5(CC)C=CCN6CC[C@]43[C@@H]65)C2)C1` (stereo partly specified): the result in experiment [1] was inactive. Regarding `CC1(C)CCC2(C(=O)OC3OC(CO)C(O)C(O)C3O)CCC3(C)C(=CCC4C5(C)CCC(OC6OC(C(=O)O)C(OC7OC(CO)C(O)C(O)C7O)C(OC7OC(CO)C(O)C(O)C7O)C6O)C(C)(C)C5CCC43C)C2C1` (stereo unspecified), the Potency result in experiment [2] and in experiment [3] was “inactive” in each case. `Cc1cccc(Oc2cnc(=O)[nH]c2)c1`: the Potency result in experiment [2] and in experiment [3] was “inactive” each time. As for `C/C=C(\C)C(=O)OCC1OC(OC2OC(COC(=O)/C(C)=C/C)C(OC3OC(CO)C(OC(=O)/C(C)=C/C)C(OC(=O)/C(C)=C/C)C3O)C(O)C2O)C(O)C(O)C1OC1OC(CO)C(OC(=O)/C(C)=C/C)C(OC(=O)/C(C)=C/C)C1O` (stereo unspecified), the Potency entry in experiment [2] and in experiment [3] was “inactive” in each case. For the molecule `C[C@@H]1O[C@@H](O[C@H]2[C@H](OC(=O)[C@]34CCC(C)(C)C[C@H]3C3=CCC5[C@@]6(C)C[C@H](O)[C@H](O[C@@H]7O[C@H](CO)[C@@H](O[C@H]8OC[C@](O)(CO)[C@H]8O)[C@H](O)[C@H]7O)[C@@](C)(CO)C6[C@H](O)C[C@@]5(C)[C@]3(C)C[C@H]4O)OC[C@H](O)[C@@H]2O)[C@H](O)[C@H](O)[C@H]1O[C@@H]1OC[C@@H](O)[C@H](O[C@@H]2OC[C@](O)(CO)[C@H]2O)[C@H]1O` (stereo partly specified), the activity change, negative = inhibition is 20.8% [at 19.1 µM] in experiment [2] and 33.3% [at 10.7 µM] in experiment [3].

Take `CN(C)c1nc(NC2CCC(NCCc3ccc(Br)cc3OC(F)(F)F)CC2)nc2ccccc12` (stereo unspecified): the Potency entry in experiment [2] and in experiment [3] was “inactive” in each case.
